Experimental data from the supplement of paper PMC13380429.

Tested on: Vero E6 infected with SARS-CoV-2
Test: inhibition of SARS-CoV-2 cytopathic effect; higher = more antiviral protection, active = above 15
Settings: 48 h

Measured: inhibition of SARS-CoV-2 cytopathic effect

CCC1(c2ccc(N)cc2)CCC(=O)NC1=O (stereo not given) [aminoglutethimide]
inactive: 1 nM -0.9% | 8.33 nM 2.8% | 100 nM 3.28% | 833.33 nM 2.95% | 10000 nM 2.93%

CNC(=O)[C@H]1O[C@@H](n2cnc3c(NCc4cccc(I)c4)ncnc32)[C@H](O)[C@@H]1O
inactive: 1 nM 0.17% | 8.33 nM 0.13% | 100 nM -0.04% | 833.33 nM 0.25% | 10000 nM -2.76%

Cc1ccc(-c2ncn(-c3ccc(Nc4nccc(-c5cccc(N6CCOCC6)c5)n4)cc3)n2)cn1
inactive: 1 nM -4.9% | 8.33 nM -4.6% | 100 nM -3.08% | 833.33 nM -5.23% | 10000 nM -2.89%

CCC1(c2c[nH]cn2)Cc2ccccc2C1 [atipamezole]
inactive: 1 nM 0.76% | 8.33 nM 2.54% | 100 nM 0.58% | 833.33 nM 2.4% | 10000 nM 1.28%

CCc1cc(C(N)=S)ccn1 [ethionamide]
inactive: 1 nM -1.54% | 8.33 nM 0.54% | 100 nM -0.38% | 833.33 nM -1.73% | 10000 nM 2.79%

C#C[C@]1(O)CC[C@H]2[C@@H]3CCC4=CC(=O)CC[C@]4(C)[C@H]3CC[C@@]21C [ethisterone]
inactive: 1 nM 2.99% | 8.33 nM 3.61% | 100 nM 2.08% | 833.33 nM -0.95% | 10000 nM 2.77%

CNCC[C@H](Oc1cccc2ccccc12)c1cccs1 [duloxetine]
inactive: 1 nM -2.53% | 8.33 nM -0.71% | 100 nM 0.92% | 833.33 nM -2.04% | 10000 nM -6.87%
